Consider eight compounds from PubChem BioAssay (NCATS).

A number with no mark means an inactive call. Records with an inconclusive call do not appear. Activity calls are given as the source filed them. Unless noted, calls come from the whole dose curve; as a rule, active = well fitted curve in either direction with a large enough effect (not every such curve was filed as active); inconclusive = small, poorly fitted or top-dose-only effect, or another doubt; inactive = flat fitted curve, though single readings scatter.

In assay [1] the target is Lysosomal acid glucosylceramidase (Homo sapiens) (UniProt P04062). Description: Glucocerebrosidase-p2 (AID 348; in the data active = potency below about 10 µM; note: potency is the fitted concentration of half-maximal effect). Particulars: purified GBA, blue fluorogenic substrate, 40 min. In a few lines: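 Normal human glucocerebrosidase (0.2 nM) with blue fluorogenic substrate (80 uM final) in citrate/phosphate pH 5.9 with 10mM sodium taurocholate, 0.01% tween-20; 40 min RT, NaOH/glycine stop; fluorescence Ex 365/Em 440; AC50 from a titration from 0.6 nM upwards.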
Sequence of Lysosomal acid glucosylceramidase (Homo sapiens) (P04062 whole entry, looked up): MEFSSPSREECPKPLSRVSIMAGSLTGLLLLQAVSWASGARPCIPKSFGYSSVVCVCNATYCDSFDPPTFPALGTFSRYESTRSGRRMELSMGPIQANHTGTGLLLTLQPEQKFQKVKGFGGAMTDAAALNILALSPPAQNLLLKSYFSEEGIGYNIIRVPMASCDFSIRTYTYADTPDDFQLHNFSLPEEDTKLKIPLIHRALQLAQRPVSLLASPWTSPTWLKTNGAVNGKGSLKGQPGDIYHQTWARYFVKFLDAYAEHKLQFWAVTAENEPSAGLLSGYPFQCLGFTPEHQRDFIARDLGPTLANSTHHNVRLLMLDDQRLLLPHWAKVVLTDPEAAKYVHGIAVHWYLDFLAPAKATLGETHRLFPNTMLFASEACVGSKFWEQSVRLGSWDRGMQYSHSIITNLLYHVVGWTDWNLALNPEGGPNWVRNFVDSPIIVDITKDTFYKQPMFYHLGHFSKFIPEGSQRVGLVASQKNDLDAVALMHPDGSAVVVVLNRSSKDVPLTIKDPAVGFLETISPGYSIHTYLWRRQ

The nature of assay [2]: AP1 Signaling Pathway (AID 357).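 Note: ME-180 reporter cells stimulated with EGF at its EC50 level; % is set by controls: 0 for no effect and ±100 for the full control effect.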 The note with it: ME-180 AP-1-bla reporter, EGF-induced, beta-lactamase ratio, 5 h; at 7.69 µM (top of the series) unless noted. In a few lines:
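Read-out was the 460nm/530nm emission ratio (excitation 405nm) after CCF4 loading for 2.5 hours at room temperature. Cells carried an AP-1-driven beta-lactamase reporter, were stimulated with EC50 EGF plus compound for 5 hours, and AC50 values came from titrations.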

A short description of assay [3]: NFAT Signaling Pathway (AID 444).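 Note: carbachol stimulus at about its EC50 of 1 µM final; % is set by controls: 0 for no effect and ±100 for the full control effect.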 The note with it: Jurkat NFAT-bla M1, carbachol, beta-lactamase ratio, 5 h; at 7.69 µM (top of the series) unless noted. The gist of the method: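 Jurkat cells with NFAT-driven β-lactamase reporter and co-expressed M1 receptor, stimulated with carbachol (final 1 uM, ~EC50), compound titration, 5 h at 37 °C. CCF4 loaded 1 h at RT; 460/530 nm ratio gave %activity and AC50.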

The nature of assay [4]: Stat Signaling Pathway (AID 446).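 Note: ME-180 cervical cancer cells given 40 pM IL-6 alongside compound; SIE-controlled beta-lactamase reporter measured as 460/530 nm FRET emission ratio; % is set by controls: 0 for no effect and ±100 for the full control effect.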 The note with it: ME-180 (cervical carcinoma) SIE beta-lactamase reporter, IL-6 stimulated, 5 h; at 7.69 µM (top of the series) unless noted. In a few lines: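 Normalization used AC90 stimulation (300 pM IL-6) and AC90 inhibition (125 nM pan-JAK inhibitor at 40 pM IL-6). The underlying signal is SIE-driven beta-lactamase in ME-180 cells after 5 h IL-6 exposure with compound.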

The target of assay [5] is Glucocorticoid receptor (Homo sapiens) (UniProt P04150). Nature of the assay: GR-GFP Redistribution (AID 450;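 active = compounds whose dose series gives a full or clear partial fitted curve of increased nuclear translocation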; note: potency is the fitted concentration of half-maximal effect). The note with it: U2OS GR-GFP nuclear translocation, laser cytometry, 2 h.
Sequence of Glucocorticoid receptor (Homo sapiens) (P04150 whole entry, looked up, the tested form may be a part): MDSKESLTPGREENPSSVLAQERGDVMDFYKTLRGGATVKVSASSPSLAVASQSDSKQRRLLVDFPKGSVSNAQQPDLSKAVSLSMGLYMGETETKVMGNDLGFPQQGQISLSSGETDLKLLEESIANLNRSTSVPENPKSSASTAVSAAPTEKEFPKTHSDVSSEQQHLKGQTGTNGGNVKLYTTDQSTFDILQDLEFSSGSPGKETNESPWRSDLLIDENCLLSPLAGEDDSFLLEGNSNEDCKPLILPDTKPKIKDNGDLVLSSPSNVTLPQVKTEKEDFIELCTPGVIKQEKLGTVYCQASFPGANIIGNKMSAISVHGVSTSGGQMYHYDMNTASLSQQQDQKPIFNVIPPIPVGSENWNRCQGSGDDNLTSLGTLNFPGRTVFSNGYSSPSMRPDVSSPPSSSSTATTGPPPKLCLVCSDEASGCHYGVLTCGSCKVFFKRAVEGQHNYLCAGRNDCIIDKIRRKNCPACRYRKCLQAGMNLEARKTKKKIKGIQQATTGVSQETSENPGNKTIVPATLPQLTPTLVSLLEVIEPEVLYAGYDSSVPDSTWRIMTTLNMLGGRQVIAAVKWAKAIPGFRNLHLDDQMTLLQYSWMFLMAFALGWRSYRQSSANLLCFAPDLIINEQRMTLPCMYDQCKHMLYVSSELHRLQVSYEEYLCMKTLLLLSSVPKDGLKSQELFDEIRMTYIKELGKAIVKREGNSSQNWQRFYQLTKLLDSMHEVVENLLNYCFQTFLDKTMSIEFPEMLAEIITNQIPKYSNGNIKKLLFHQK
Assay [6] shares this target. Description: GR-EFC Redistribution (AID 451; calls by dose curve; note: potency is the fitted concentration of half-maximal effect). Particulars: CHO-K1 GR-EFC translocation, beta-gal luminescence, 2 h. The gist of the method: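 CHO-K1 cells expressing nuclear EA and GR-ED fragments of b-gal; compounds titrated up to 46 uM final, 2 h at 37 C. GR nuclear translocation read as complemented b-gal luminescence after 1 h RT detection.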
Assay [7] deals with Mitogen-activated protein kinase 10 (Mus musculus) (UniProt Q61831). Nature of the assay: JNK3 AlphaScreen Assay (AID 530).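 Note: kinase came from lysate of stimulated human HepG2 cells; signal reports phosphorylation of biotinylated GST-cJun 1-79 at Ser73 with 10 µM ATP; % is set by controls: 0 for no effect and ±100 for the full control effect.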 Particulars: JNK3 lysate, c-Jun phosphorylation; series mostly up to 11.4 µM. In a few lines: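 HepG2 lysate (IL-1b/TNFa pre-activated) + biotin-GST-cJun 1-79 + anti-pSer73 cJun; cpd titration, 15 min RT; ATP 10 uM start; Tris pH 7.6, MgCl2, DTT, vanadate; beads in EDTA buffer; AlphaScreen.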

In assay [8] the target is 3',5'-cyclic-AMP phosphodiesterase 4B (Homo sapiens) (UniProt Q07343). Description: qHTS Assay for Inhibitors of PDE-IV (AID 607; active = well fitted activation curve with a large enough effect in the main read-out, with a control signal flat, not every such curve was filed as active; note: % of control where 0% means no effect). Particulars: HEK293 ACTOne CNG channel cells, membrane potential fluorescence; series mostly up to 22.9 µM. The gist of the method: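 HEK293 ACTOne cells with CNG channel (1000/well), endogenous PDE4; membrane potential dye, compounds up to 22.9 uM final. Fluorescence Ex 535/Em 590; RO 20-1724 (100 uM final) as reference.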
Sequence of 3',5'-cyclic-AMP phosphodiesterase 4B (Homo sapiens) (Q07343 whole entry, looked up): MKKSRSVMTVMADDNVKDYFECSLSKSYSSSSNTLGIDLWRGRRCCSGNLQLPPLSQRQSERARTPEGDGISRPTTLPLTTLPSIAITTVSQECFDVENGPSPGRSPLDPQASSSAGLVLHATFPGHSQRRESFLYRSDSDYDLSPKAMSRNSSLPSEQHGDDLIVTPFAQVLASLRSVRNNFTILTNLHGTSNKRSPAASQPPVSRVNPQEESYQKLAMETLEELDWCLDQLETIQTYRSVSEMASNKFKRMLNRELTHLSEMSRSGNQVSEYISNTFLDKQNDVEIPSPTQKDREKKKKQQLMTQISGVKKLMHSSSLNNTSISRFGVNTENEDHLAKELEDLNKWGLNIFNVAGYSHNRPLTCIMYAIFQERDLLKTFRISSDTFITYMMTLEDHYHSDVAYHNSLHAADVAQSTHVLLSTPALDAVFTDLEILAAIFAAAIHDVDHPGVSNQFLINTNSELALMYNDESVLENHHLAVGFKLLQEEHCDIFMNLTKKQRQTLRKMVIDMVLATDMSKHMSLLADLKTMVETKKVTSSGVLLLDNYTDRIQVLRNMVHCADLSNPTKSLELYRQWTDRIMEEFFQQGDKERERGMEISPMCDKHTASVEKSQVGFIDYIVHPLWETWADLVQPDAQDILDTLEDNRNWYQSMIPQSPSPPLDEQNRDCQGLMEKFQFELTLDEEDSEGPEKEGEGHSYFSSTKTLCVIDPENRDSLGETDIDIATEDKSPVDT
A general note: qHTS replaces the single test concentration by a dilution series.

The target in assay [9] is Cytochrome P450 2C9 (Homo sapiens) (UniProt P11712). Description: qHTS Assay for Inhibitors and Substrates of Cytochrome P450 2C9 (AID 883; active = well fitted curve in the direction sought with a large enough effect; an effect the other way counts as inactive or inconclusive; note: % is set by controls: 0 for no effect and ±100 for the full control effect; nearly all actives have a fitted effect of over 60% in size). The note with it: recombinant CYP2C9, luciferin-H luminescence, 60 min; series mostly up to 11.4 µM. In a few lines:
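10nM CYP2C9 + 100uM Luciferin-H (=KM), 25mM KPO4; cpd 10 min 37C; NADPH regen, 60 min 37C; stop/detect with P450 Glo-Buffer 20 min; luminescence. Norm. to 57uM sulphaphenazole as full inhibition.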

The target of assay [10] is Cytochrome P450 3A4 (Homo sapiens) (UniProt P08684). Nature of the assay: qHTS Assay for Inhibitors and Substrates of Cytochrome P450 3A4 (AID 884; active = well fitted curve in the direction sought with a large enough effect; an effect the other way counts as inactive or inconclusive; note: nearly all actives have a fitted effect of over 50% in size; note: potency is the fitted concentration of half-maximal effect). The note with it: recombinant CYP3A4, Luciferin-PPXE luminescence; series mostly up to 57.1 µM. The gist of the method:
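Luminescent readout of luciferin produced by CYP3A4 (20 nM) dealkylation of Luciferin-PPXE, 25 uM (its KM). NADPH-driven reaction ran 60 min at RT after 10 min compound preincubation; data scaled to 57 uM ketoconazole as 100% inhibition.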

Assay [11] has as its target Cytochrome P450 2D6 (Homo sapiens) (UniProt P10635). Description: qHTS Assay for Inhibitors and Substrates of Cytochrome P450 2D6 (AID 891; active = well fitted curve in the direction sought with a large enough effect; an effect the other way counts as inactive or inconclusive;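 note: luciferin methyl ether substrate demethylated by CYP2D6 with NADPH regeneration; % is set by controls: 0 for no effect and ±100 for the full control effect; nearly all actives have a fitted effect of over 60% in size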). Particulars: recombinant CYP2D6, luciferin-ME EGE luminescence; series mostly up to 11.4 µM. In a few lines:
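Luminescent read-out of luciferin formed by 5 nM human CYP2D6 demethylating 30 uM Luciferin-ME EGE (Km level) over 60 min at room temperature after NADPH regeneration addition. Data normalized to full inhibition by 1.43 uM quinidine.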

Assay [12] addresses Cytochrome P450 2C19 (Homo sapiens) (UniProt P33261). Nature of the assay: qHTS Assay for Inhibitors and Substrates of Cytochrome P450 2C19 (AID 899; active = well fitted curve in the direction sought with a large enough effect; an effect the other way counts as inactive or inconclusive; note: % is set by controls: 0 for no effect and ±100 for the full control effect; nearly all actives have a fitted effect of over 60% in size). Particulars: recombinant CYP2C19, luciferin-H EGE luminescence; series mostly up to 11.4 µM. The gist of the method: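 Luminescent read-out of luciferin formed from Luciferin-H EGE (10uM, equal to KM). Enzyme 5nM in 50mM KPO4; compound added, 10 min at 37C, then NADPH regenerating system for 60 min at 37C. Full inhibition defined by 57uM ketoconazole.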

In assay [13] the target is Cytochrome P450 3A4 (Homo sapiens) (UniProt P08684). Nature of the assay: qHTS Assay for Activators of Cytochrome P450 3A4 (AID 885; active = well fitted curve in the direction sought with a large enough effect; an effect the other way counts as inactive or inconclusive; note: nearly all actives have a fitted effect of over 65% in size). The note with it: recombinant CYP3A4, Luciferin-PPXE luminescence, 60 min; series mostly up to 11.4 µM. In a few lines:
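Human CYP3A4 dealkylates Luciferin-PPXE to luciferin, which luciferase detection converts to light. Substrate was at its KM (25uM), buffer 200mM KPO4, reaction 60 min at RT.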

Sequence of Cytochrome P450 3A4 (Homo sapiens) (P08684 whole entry, looked up): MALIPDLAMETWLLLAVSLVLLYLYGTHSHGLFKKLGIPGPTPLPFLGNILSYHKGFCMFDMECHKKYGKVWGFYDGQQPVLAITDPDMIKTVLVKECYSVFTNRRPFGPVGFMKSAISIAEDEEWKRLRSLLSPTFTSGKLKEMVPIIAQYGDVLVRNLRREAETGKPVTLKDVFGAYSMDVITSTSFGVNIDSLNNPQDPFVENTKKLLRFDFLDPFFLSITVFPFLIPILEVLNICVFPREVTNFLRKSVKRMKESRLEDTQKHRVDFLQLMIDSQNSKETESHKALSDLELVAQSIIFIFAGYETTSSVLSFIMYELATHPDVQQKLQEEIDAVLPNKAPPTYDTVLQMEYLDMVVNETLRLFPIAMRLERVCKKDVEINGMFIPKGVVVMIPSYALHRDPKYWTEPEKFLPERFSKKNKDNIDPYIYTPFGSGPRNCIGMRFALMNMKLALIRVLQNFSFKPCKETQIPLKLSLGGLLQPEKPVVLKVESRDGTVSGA
Sequence of Cytochrome P450 2C9 (Homo sapiens) (P11712 whole entry, looked up): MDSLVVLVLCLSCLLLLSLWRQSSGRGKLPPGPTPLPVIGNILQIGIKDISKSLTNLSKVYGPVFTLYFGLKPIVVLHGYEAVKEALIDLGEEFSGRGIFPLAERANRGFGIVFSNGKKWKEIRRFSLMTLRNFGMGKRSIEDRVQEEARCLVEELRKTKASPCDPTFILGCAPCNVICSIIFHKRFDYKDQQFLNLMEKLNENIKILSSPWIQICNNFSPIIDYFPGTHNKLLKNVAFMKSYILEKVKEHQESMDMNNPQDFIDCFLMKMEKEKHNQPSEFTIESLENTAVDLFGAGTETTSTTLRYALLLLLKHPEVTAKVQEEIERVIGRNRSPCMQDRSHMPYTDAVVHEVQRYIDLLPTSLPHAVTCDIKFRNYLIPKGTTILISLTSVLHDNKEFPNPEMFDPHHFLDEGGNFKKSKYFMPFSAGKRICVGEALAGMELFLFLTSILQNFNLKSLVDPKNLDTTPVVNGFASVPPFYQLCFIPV
Sequence of Cytochrome P450 2D6 (Homo sapiens) (P10635 whole entry, looked up): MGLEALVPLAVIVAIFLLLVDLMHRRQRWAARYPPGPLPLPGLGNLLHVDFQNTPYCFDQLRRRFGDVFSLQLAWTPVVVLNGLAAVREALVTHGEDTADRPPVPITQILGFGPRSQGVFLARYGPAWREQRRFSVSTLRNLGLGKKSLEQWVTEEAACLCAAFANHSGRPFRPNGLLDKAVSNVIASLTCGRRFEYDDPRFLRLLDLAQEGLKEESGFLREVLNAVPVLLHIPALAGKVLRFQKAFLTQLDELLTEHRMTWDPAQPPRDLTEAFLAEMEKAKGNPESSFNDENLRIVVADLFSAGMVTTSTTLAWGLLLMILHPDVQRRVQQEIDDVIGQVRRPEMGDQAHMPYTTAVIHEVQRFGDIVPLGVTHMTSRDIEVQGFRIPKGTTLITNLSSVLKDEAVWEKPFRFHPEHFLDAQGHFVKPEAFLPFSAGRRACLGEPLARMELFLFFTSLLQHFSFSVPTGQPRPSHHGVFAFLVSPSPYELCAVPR
Sequence of Cytochrome P450 2C19 (Homo sapiens) (P33261 whole entry, looked up): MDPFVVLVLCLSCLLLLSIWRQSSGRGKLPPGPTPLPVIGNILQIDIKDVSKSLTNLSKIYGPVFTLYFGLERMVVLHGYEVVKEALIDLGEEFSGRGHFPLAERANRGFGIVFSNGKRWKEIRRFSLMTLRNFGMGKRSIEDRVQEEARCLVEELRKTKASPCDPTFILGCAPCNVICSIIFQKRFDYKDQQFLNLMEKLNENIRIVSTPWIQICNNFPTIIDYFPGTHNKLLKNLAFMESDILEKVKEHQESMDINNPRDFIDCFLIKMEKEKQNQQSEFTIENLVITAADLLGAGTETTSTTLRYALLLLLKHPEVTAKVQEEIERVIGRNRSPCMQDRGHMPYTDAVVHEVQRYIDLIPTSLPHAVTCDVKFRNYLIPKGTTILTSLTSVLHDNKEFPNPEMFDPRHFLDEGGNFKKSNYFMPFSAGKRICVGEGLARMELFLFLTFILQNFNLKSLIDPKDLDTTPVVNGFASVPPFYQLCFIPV

Consider `O=C(O)CSc1n[nH]c(=O)[nH]c1=O`, for which the results for the Potency in assay [1], in assay [5] and in assay [6] were over 11.4 µM, over 46 µM and over 9.22 µM, respectively. Besides, the values for the activity change, negative = inhibition in assay [2], in [3] and in [10] were 0.951%, 5.38% and -64.1% [at 11.4 µM], respectively. Moreover, the activity, negative = inhibition in assay [4] was 13.4%. Further, the Potency result in [7], in assay [8], in assay [9], in assay [11] and in assay [12] was “inactive” each time.
With `O=C(O)CCCCn1cnc2c(=S)nc[nH]c21`, the Potency was over 11.4 µM in assay [1], over 46 µM in [5] and over 9.22 µM in assay [6]. For the same compound, the figures for the activity change, negative = inhibition in assay [2] and in assay [3] were 8.11% and 5.86%, respectively. Moreover, in [4], the activity, negative = inhibition is 6.11%. The Potency result in assay [7] and in assay [8] was “inactive” in each case.
Turning to `Cc1cc(=O)[nH]c(/N=C(\N)Nc2ccc(Cl)cc2)n1`, the Potency in assay [1] is over 11.4 µM; in assay [5] it was over 46 µM; in [6], over 9.22 µM. Besides, the results for the activity change, negative = inhibition in assay [2] and in [3] were -8.26% and -9.44%, respectively. Further, the activity, negative = inhibition in assay [4] is -3.21%. For the same compound, the Potency entry in [7] and in assay [8] was “inactive” in each case.
As to `C[n+]1cccc(/C=C\c2ccc3cccc(O)c3n2)c1`, the Potency in assay [1] is over 11.4 µM; in assay [5], over 46 µM; in assay [6], over 9.22 µM. Also, the activity change, negative = inhibition was -0.115% in assay [2] and 10.1% in [3]. Further, the activity, negative = inhibition in [4] is 3.53%. The Potency result in [7] and in assay [8] was “inactive” each time.
Turning to `[N-]=[N+]=N[C@@H]1[C@H](O)[C@H](CO)O[C@@H]1n1cnc2c(N)ncnc21`, the Potency in [1] was over 11.4 µM; in assay [5] it was over 46 µM; in assay [6] it was over 9.22 µM. The values for the activity change, negative = inhibition in [2] and in assay [3] were -7.07% and 9.28%, respectively. In addition, the activity, negative = inhibition in [4] was -12.3%. Further, the Potency entry in [7] and in assay [8] was “inactive” in each case.
On to `CN1CCC(n2[nH]c(-c3ccccc3)c(Cc3ccccc3)c2=O)CC1`, for which the Potency in assay [1] is over 11.4 µM; in [5] it was over 46 µM; in assay [6], over 9.22 µM; in assay [10] it was 3.98 µM (active). Also, the activity change, negative = inhibition in [2] was -1.32%; in [3] it was -82.4% (active). Moreover, the activity, negative = inhibition in assay [4] is 11.1%. The Potency result in [7], in [8] and in assay [13] was “inactive” in each case.
As for `Cc1cc(Cl)ccc1OCC(=O)Oc1c(Cl)c(Cl)c(Cl)c(Cl)c1Cl`, the Potency was over 11.4 µM in assay [1], over 46 µM in assay [5] and over 9.22 µM in assay [6]. Further, the activity change, negative = inhibition in assay [2] was 0.808%; in [3], -13.6%. In addition, the activity, negative = inhibition in assay [4] is -0.45%. Moreover, the Potency entry in assay [7] and in [8] was “inactive” in each case.
As to `O=C(O)Cc1c[nH]c2ccc(F)cc12`, the Potency was over 11.4 µM in assay [1], over 46 µM in assay [5] and over 9.22 µM in assay [6]. Also, the figures for the activity change, negative = inhibition in [2] and in assay [3] were 0.0381% and 24.2%, respectively. Further, the activity, negative = inhibition in [4] was 5.52%. Moreover, the Potency entry in [7] and in assay [8] was “inactive” in each case.
